# Reference: PubChem BioAssay (NCATS)
# “And” between values parts separate entries of the source, which are not always exact repeats. Identical values can stand only once. Records with an inconclusive call do not appear. Entries that show only a call come without a potency. A structure can be active in one record and inactive in another. The source made the active and inactive calls. Unless noted, calls follow the shape of the dose curve; as a rule, active = well fitted curve in the direction sought with a large enough effect; inconclusive = small, poorly fitted or top-dose-only effect, or another doubt; inactive = no such curve, though single readings can be large; an effect the other way counts as inactive or inconclusive.
# Experiments:
# [1] = target: Thioredoxin reductase 1, cytoplasmic (Rattus norvegicus) (UniProt O89049); test: qHTS Assay for Substrates of Mammalian Selenoprotein Thioredoxin Reductase 1 (TrxR1) (AID 488772);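 also: NADPH fluorescence in the first read after selenite addition and not the 8 min delta; series mostly up to about 57 µM; a drop in NADPH fluorescence below the no-compound background marks a TrxR1 substrate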
# In short: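 Quantitative HTS in Tris-HCl buffer at pH 7.5 with EDTA and Tween-20, using rat TrxR1, 400 uM NADPH and 400 uM selenite (final). A fall in initial NADPH fluorescence relative to background marked substrate behaviour.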
# [2] = target: Thioredoxin reductase 1, cytoplasmic (Rattus norvegicus) (UniProt O89049); test: qHTS Assay for Inhibitors of Mammalian Selenoprotein Thioredoxin Reductase 1 (TrxR1) (AID 488773); settings: Potency: inhibition; also: nearly all actives have a fitted effect of over 40% in size; also: potency is read from the fitted curve at half-maximal effect
# In short: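 Steps: enzyme (90 nM) plus NADPH (400 uM final), 5 min at ~22 deg C; compound added, 15 min; selenite (400 uM final) added; fluorescence followed for 8 min. Concentration-response curves derived from the normalized delta values.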
# [3] = target: Flap endonuclease 1 (Homo sapiens) (UniProt P39748); test: qHTS Validation Assay for the Inhibitors of Human Flap endonuclease 1 (FEN1) (AID 488816); also: potency is read from the fitted curve at half-maximal effect
# In short: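 Readings taken at 0 and 15 min after starting the reaction with 50 nM (final) substrate supplied the signal. Compounds had first sat with 10 nM FEN1 reagent for 15 min at room temperature. Values come from Hill-equation concentration-response fits.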
# [4] = target: Transient receptor potential cation channel subfamily V member 1 (Homo sapiens) (UniProt Q8NER1); test: HTS Assay for Compounds that Act as Enhancers of the Vanilloid Receptor 1 (AID 488979)
# In short: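 Calcium influx kinetics via Fluo-8 (480/520 nm) in TRPV1-expressing cells, 2000/well cultured overnight at 35.5C. Compound-alone read 3 min (agonist phase), followed by EC20 capsaicin challenge for 2 min (enhancer phase).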
# [5] = target: Thyrotropin receptor (Homo sapiens) (UniProt P16473); test: qHTS Assay for Antagonists of the Thyroid Stimulating Hormone Receptor (AID 488980); also: series mostly up to about 58 µM
# In short: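 Inhibition of cAMP raised by EC80 TSH (4 nM final) was read by HTRF, with lysate cAMP competing against cAMP-d2 for cryptate antibody after 30 min at room temperature. The cells were transfected HEK293 held in phosphodiesterase inhibitor RO 20-1724 at 70 uM.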
# [6] = target: D(1A) dopamine receptor (Homo sapiens) (UniProt P21728); test: HTS Assay for Allosteric Agonists of the Human D1 Dopamine Receptor: Primary Screen for Agonists (AID 488981); also: potency is read from the fitted curve at half-maximal effect
# In short: (§1)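 Calcium flux in an inducible, force-coupled HEK293 Trex D1 line (overnight at 30 C): agonist mode is the 180 s kinetic read after compound; potentiator mode is the following 180 s read after dopamine at EC20.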
# [7] = target: D(1A) dopamine receptor (Homo sapiens) (UniProt P21728); test: HTS Assay for Allosteric Agonists of the Human D1 Dopamine Receptor: Primary Screen for Antagonists (AID 488983);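 also: calcium flux response to an EC80 dopamine challenge measured with no-wash dye; nearly all actives have a fitted effect of over 65% in size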; also: potency is read from the fitted curve at half-maximal effect
# In short: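 Screening of inducible HEK293 T-REx D1 cells: compound first, EC80 dopamine 180 s later, each phase read kinetically for calcium over 180 s.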
# [8] = Validation screen for small molecules that induce genotoxicity in human embryonic kidney (HEK293T) cells expressing luciferase-tagged ELG1 (AID 493106); also: potency is read from the fitted curve at half-maximal effect
# In short: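 Reporter-gene quantitative HTS in HEK293T cells carrying luciferase-tagged ELG1, whose level climbs under genotoxic stress. Compound exposure lasts 16 hr at 37 °C before luciferase detection.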
# [9] = target: ATPase family AAA domain-containing protein 5 (Homo sapiens) (UniProt Q96QE3); test: Validation screen for small molecules that inhibit ELG1-dependent DNA repair in human embryonic kidney (HEK293T) cells expressing luciferase-tagged ELG1 (AID 493107); also: nearly all actives have a fitted effect of over 70% in size; also: potency is read from the fitted curve at half-maximal effect
# In short: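 Quantitative HTS in HEK293T cells carrying luciferase-tagged ELG1, stimulated with 5-fluorouridine alongside compound for 16 hr. Loss of luciferase signal marks inhibition of ELG1 response.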
# [10] = target: Thyrotropin-releasing hormone receptor (Homo sapiens) (UniProt P34981); test: qHTS for Small Molecule Agonists and Allosteric Enhancers of Human TRH Receptor: Validation Screen for Agonists (AID 493127;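 active = calcium activation more than 3 SD above the typical response in the agonist read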;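 also: intracellular calcium rise by fluo-8 fluorescence before TRH EC20 addition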); settings: TRH receptor agonist cell assay; at 2 µM; stronger effect = higher value
# In short: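 Gq-coupled calcium mobilization in TRHR cells after compound addition, monitored kinetically with fluo-8 dye on an FDSS reader.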
# [11] = Nrf2 qHTS screen for inhibitors: Validation (AID 493153; active = well fitted inhibition curve with a large enough effect in the main read-out, with a control signal flat, not every such curve was filed as active); settings: Potency: luciferase luminescence; viability change: measured here: cytotoxicity max response
# In short: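 Dose-response validation uses reporter A549 cells with firefly luciferase under an antioxidant response element. Compounds stay on cells 18-24 h at 37°C, and luminescence indicates Nrf2-driven transcription.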
# [12] = qHTS for Inhibitors of Cell Surface uPA Generation: Validation Assay (AID 493164);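 also: RAW 264.7 macrophage cells exposed to compound for 18 h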
# In short: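 RAW 264.7, 4000 cells/well, o/n plating; cpd 7-pt 1:5 dilution 2.45 nM–38.3 uM final; 18 h, 37 C/5% CO2; ATP-Lite, 5 s luminescence exposure.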
# [13] = target: Galactokinase (Homo sapiens) (UniProt P51570); test: qHTS Validation Assay for Inhibitors of Human Galactokinase (GALK) (AID 493189)
# In short: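 Inhibition was measured as remaining ATP, detected by luciferase luminescence after a 1 h room-temperature reaction. Final conditions: 5 nM GALK, 100 uM galactose, 35 uM ATP, pH 8.0 HEPES buffer.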
# [14] = Validation screen for small molecules that induce DNA re-replication in SW480 colon adenocarcinoma cells (AID 504364)
# In short: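 Cells are treated 48 hr with test compound, stained 40 min with Hoechst at 37 C, and scanned for nuclear fluorescence; compounds inducing re-replication increase nuclei with elevated intensity.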
# [15] = target: Chromobox protein homolog 1 (Homo sapiens) (UniProt P83916); test: qHTS Validation Assay for Inhibitors of HP1-beta Chromodomain Interactions with Methylated Histone Tails (AID 488953); also: nearly all actives have a fitted effect of over 50% in size; also: potency is read from the fitted curve at half-maximal effect
# In short: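 Measured as loss of AlphaScreen luminescence from streptavidin donor and nickel acceptor beads (10 ug/mL final) bridging HP1-beta and biotin-H3(1-18)K9me3, each 50 nM. Compounds met the preassembled complex for 30 min at RT.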
# [16] = target: Methanococcus maripaludis chaperonin (MmCpn) (UniProt Q6LX38); test: High-Throughput Screening for Modulators of Cytosolic Chaperonin Activity: MmCpn Primary Screen (AID 488978);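 also: 50 nM MmCpn enzyme hydrolysing 30 µM ATP at 37 °C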
# In short: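 ATPase activity of 50 nM MmCpn was assayed with 30 uM ATP, 10 minutes at 37C, after a 5 min compound preincubation at room temperature. ADP production was read as HTRF emission at 590 and 665 nm.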
# [17] = target: M-phase phosphoprotein 8 (Homo sapiens) (UniProt Q99549); test: qHTS Validation Assay for Inhibitors for MPP8 Chromodomain Interactions with Methylated Histone Tails (AID 488949); also: nearly all actives have a fitted effect of over 55% in size; also: potency is read from the fitted curve at half-maximal effect
# In short: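 AlphaScreen proximity signal from streptavidin donor and Ni-chelate acceptor beads (10 ug/mL each) reported binding of MPP8 to trimethyl-K9 H3(1-18) peptide, both at 50 nM. The complex formed 30 min before a 30 min compound exposure at room temperature, in PBS pH 7.4.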
# [18] = target: D(1A) dopamine receptor (Homo sapiens) (UniProt P21728); test: HTS Assay for Allosteric Agonists of the Human D1 Dopamine Receptor: Primary Screen for Potentiators (AID 488982); also: potency is read from the fitted curve at half-maximal effect
# In short: as §1
# Chain of Thioredoxin reductase 1, cytoplasmic (Rattus norvegicus) (O89049 whole entry, looked up): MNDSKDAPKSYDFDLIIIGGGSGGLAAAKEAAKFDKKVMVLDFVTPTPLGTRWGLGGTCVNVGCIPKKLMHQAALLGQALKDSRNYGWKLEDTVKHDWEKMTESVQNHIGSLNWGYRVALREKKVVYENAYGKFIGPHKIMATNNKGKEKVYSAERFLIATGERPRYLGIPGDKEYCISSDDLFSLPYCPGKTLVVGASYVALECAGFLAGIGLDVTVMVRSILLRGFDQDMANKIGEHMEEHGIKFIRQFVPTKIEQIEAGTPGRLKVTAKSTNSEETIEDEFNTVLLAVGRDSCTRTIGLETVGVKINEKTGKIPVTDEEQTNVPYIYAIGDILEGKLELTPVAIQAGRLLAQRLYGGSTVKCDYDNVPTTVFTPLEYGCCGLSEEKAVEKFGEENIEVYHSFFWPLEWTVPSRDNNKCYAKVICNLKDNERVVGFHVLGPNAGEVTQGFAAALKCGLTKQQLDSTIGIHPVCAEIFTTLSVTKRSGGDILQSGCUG
# Chain of Galactokinase (Homo sapiens) (P51570 whole entry, looked up): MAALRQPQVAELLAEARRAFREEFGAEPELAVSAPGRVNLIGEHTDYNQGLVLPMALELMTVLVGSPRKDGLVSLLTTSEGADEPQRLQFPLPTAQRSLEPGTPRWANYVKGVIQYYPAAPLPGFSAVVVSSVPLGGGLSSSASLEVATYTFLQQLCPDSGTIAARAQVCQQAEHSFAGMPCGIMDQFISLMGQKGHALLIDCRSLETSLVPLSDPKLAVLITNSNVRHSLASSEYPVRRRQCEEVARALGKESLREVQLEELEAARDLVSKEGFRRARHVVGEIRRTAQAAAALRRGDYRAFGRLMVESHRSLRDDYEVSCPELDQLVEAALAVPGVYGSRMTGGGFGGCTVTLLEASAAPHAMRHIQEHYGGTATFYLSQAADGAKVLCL
# Chain of Chromobox protein homolog 1 (Homo sapiens) (P83916 whole entry, looked up): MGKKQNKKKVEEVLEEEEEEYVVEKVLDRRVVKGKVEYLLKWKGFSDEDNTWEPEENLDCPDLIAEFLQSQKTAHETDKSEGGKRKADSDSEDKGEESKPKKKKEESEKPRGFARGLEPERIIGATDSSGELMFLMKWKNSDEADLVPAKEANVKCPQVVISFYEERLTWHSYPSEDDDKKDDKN
# Chain of Methanococcus maripaludis chaperonin (MmCpn) (Q6LX38 1-543): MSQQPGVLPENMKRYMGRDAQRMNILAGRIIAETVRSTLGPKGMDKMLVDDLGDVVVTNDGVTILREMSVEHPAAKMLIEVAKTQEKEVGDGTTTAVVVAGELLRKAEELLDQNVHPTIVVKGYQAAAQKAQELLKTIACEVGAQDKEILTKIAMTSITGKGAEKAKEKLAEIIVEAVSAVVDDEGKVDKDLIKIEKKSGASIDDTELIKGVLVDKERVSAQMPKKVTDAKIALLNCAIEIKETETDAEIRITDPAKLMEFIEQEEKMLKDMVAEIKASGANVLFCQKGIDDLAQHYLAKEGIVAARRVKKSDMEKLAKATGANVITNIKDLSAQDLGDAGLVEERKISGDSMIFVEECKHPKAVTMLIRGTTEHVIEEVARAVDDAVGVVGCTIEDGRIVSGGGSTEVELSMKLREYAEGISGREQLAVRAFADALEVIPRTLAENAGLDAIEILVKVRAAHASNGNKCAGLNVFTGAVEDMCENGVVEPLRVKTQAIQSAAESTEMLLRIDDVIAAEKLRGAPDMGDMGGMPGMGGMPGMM
# Chain of Thyrotropin receptor (Homo sapiens) (P16473 whole entry, looked up): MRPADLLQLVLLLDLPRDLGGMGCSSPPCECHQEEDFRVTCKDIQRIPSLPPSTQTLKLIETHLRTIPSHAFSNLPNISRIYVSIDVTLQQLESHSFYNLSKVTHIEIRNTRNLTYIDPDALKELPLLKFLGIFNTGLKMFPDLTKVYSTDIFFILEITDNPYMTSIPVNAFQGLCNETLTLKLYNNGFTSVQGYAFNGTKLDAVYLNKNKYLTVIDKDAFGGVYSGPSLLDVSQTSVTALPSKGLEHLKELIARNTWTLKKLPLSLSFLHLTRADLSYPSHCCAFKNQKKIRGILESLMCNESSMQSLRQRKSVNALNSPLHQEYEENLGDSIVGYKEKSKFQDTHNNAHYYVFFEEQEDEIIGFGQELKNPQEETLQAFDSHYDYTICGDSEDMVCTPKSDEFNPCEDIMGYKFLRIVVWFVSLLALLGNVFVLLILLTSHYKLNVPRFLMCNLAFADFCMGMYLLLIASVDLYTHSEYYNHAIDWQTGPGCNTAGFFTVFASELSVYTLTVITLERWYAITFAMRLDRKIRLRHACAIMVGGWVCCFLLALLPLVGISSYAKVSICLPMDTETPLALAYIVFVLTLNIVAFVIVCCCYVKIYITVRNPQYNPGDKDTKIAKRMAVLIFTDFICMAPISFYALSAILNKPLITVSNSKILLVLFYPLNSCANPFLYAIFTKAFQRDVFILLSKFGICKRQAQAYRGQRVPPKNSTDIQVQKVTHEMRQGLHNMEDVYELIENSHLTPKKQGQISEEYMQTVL
# Chain of M-phase phosphoprotein 8 (Homo sapiens) (Q99549 whole entry, looked up): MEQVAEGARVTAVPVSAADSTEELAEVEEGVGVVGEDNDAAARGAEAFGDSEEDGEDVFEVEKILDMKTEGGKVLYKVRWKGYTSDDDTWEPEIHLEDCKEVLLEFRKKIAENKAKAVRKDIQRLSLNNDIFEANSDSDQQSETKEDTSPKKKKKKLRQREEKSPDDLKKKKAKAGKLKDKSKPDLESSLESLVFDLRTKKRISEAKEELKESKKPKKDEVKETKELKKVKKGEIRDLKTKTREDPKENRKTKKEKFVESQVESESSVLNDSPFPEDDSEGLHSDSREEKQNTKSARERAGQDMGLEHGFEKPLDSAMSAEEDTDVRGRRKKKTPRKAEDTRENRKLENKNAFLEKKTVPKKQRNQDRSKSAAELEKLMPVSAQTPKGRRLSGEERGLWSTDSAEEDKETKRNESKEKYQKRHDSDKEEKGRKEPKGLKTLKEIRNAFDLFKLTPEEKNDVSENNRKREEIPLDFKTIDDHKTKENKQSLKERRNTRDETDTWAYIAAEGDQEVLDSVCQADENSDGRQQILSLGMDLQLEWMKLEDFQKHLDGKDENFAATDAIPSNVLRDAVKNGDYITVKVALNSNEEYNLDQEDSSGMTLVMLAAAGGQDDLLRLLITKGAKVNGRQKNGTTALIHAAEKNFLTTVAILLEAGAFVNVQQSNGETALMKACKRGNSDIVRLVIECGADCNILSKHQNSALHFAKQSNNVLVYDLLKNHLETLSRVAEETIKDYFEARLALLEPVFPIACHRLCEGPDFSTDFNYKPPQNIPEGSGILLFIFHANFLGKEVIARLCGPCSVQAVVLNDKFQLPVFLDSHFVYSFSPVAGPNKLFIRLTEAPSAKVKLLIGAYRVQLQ
# Chain of Thyrotropin-releasing hormone receptor (Homo sapiens) (P34981 whole entry, looked up): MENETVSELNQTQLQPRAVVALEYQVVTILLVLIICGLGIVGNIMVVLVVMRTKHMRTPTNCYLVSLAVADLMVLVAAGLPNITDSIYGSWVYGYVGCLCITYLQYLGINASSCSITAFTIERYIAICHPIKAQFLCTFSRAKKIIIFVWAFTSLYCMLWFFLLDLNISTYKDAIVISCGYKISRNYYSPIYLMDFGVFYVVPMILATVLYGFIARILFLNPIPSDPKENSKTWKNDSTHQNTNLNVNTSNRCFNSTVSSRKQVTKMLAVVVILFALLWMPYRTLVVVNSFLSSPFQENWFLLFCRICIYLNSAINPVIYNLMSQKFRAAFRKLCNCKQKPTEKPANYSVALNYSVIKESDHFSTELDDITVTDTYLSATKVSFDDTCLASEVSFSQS
# Chain of D(1A) dopamine receptor (Homo sapiens) (P21728 whole entry, looked up): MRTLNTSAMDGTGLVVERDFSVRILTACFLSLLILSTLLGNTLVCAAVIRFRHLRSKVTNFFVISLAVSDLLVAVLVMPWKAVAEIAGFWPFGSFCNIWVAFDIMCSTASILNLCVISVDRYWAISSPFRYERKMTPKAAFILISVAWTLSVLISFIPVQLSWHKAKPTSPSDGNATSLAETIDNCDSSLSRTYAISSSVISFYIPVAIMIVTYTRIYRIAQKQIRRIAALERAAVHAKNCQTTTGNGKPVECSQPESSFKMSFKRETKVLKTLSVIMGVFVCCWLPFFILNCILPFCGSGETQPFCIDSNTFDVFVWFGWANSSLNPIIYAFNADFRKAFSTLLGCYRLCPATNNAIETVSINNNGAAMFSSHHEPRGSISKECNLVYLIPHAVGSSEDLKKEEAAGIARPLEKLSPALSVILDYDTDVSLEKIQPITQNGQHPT
# Chain of Flap endonuclease 1 (Homo sapiens) (P39748 whole entry, looked up): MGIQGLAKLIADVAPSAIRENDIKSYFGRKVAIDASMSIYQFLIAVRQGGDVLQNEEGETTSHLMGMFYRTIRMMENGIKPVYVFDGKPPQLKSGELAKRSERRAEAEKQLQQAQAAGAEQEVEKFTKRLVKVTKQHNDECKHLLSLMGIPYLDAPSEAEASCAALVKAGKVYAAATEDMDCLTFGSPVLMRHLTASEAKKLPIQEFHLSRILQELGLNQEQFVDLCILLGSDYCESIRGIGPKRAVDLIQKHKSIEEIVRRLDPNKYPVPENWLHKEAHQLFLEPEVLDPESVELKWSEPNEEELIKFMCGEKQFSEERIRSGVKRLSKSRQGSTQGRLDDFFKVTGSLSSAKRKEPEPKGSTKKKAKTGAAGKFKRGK
SMILES,Potency [1],Potency [2],Potency [3],outcome [4],outcome [5],Potency [6],Potency [7],Potency [8],Potency [9],activation [10],Potency [11],viability change [11] [%],outcome [12],Potency [13],Potency [14],Potency [15],outcome [16],Potency [17],Potency [18]
C=CC(N)CCC(=O)O (stereo unspecified),inactive,inactive,inactive,inactive,inactive,inactive,inactive,inactive,inactive,-0.0625% (inactive),inactive,4.81,inactive,inactive,inactive,–,–,–,–
Cn1cc(C2=C(c3ccc(Cl)cc3Cl)C(=O)NC2=O)c2ccccc21,inactive,inactive,inactive,–,inactive,14.1 µM (active),inactive,inactive,–,29.6% (inactive),inactive,-10.9,inactive,inactive,inactive,inactive,inactive,–,–
O=C(c1ccc(OCCCc2cnc[nH]2)cc1)C1CC1,inactive,inactive,inactive,–,–,–,inactive,–,–,–,inactive,-3.26,inactive,–,–,–,inactive,inactive,inactive
CN1CCc2cccc3c2C1Cc1ccc(O)c(O)c1-3 (stereo unspecified),inactive,9.47 µM (active),–,inactive,inactive,inactive,–,inactive,–,0.125% (inactive),inactive,0.0644,inactive,inactive,–,–,inactive,20 µM (active),–
CC(C)ON([C@@H](C(=O)NO)C(C)C)S(=O)(=O)c1ccc(-c2ccccc2)cc1,inactive,inactive,inactive,–,–,inactive,inactive,inactive,–,–,–,–,inactive,–,–,–,inactive,inactive,inactive
O=[N+]([O-])c1ccc2c(c1)S(=O)(=O)C=C2,inactive,2.12 µM (active),inactive,–,–,inactive,inactive,inactive,–,–,–,–,inactive,–,–,–,inactive,inactive,–
NC(=S)NCCC[C@H](N)C(=O)O,inactive,inactive,–,–,–,inactive,inactive,inactive,inactive,–,inactive,2.08,inactive,–,–,10 µM (active),inactive,inactive,–
COc1ccc2c(c1)CCC1C2CC[C@@]2(C)C1CC[C@@H]2NCCCCCCN1C(=O)CCC1=O (stereo partly specified),inactive,inactive,inactive,–,–,–,–,inactive,25.9 µM (active),–,inactive,2.91,inactive,–,–,–,–,inactive,inactive
CCCCCCCCCCCCCCCCCCNC(=O)OCC(COP(=O)([O-])OCC[n+]1ccsc1)OC (stereo unspecified),inactive,inactive,inactive,inactive,inactive,inactive,–,inactive,inactive,0.875% (inactive),inactive,1.65,inactive,inactive,–,inactive,inactive,–,inactive
OCC1O[C@H](O)C(Cl)C(O)C1O (stereo partly specified),inactive,inactive,inactive,inactive,inactive,inactive,inactive,inactive,inactive,0.688% (inactive),inactive,4.21,inactive,inactive,inactive,–,–,–,inactive
O=C(O)CC1CC(c2ccccc2)=NO1 (stereo unspecified),inactive,inactive,–,–,–,inactive,inactive,inactive,inactive,–,inactive,12.6,inactive,–,–,inactive,–,inactive,inactive
C=CC(=O)c1ccc(CCCCCC)cc1,inactive,15 µM (active),inactive,–,–,inactive,–,inactive,inactive,–,inactive,-13,inactive,–,–,–,inactive,inactive,–
CCCCCCCC/C=C\CCCCCCCC(=O)NCCO,inactive,–,inactive,inactive,inactive,inactive,–,inactive,–,1.25% (inactive),inactive,1.03,inactive,inactive,inactive,inactive,inactive,inactive,inactive
CCCCC#Cc1nc(NC)c2ncn([C@@H]3O[C@H](CO)[C@@H](O)[C@H]3O)c2n1,inactive,–,inactive,–,–,inactive,inactive,–,inactive,–,inactive,2.21,inactive,–,–,inactive,inactive,–,inactive
O=Nc1ccc2oc(=O)ccc2c1,inactive,–,inactive,inactive,inactive,inactive,inactive,inactive,inactive,-0.5% (inactive),inactive,1.8,inactive,inactive,–,39.8 µM (active),inactive,39.8 µM (active),–
COc1cc(C(O)CO)ccc1OS(=O)(=O)O (stereo unspecified),inactive,–,inactive,inactive,inactive,inactive,–,inactive,inactive,-2.69% (inactive),inactive,-9.03,inactive,inactive,inactive,inactive,inactive,inactive,inactive
O=C(Nc1cccc(C(=O)Nc2ccc(S(=O)(=O)O)c3cc(S(=O)(=O)O)cc(S(=O)(=O)O)c23)c1)Nc1cccc(C(=O)Nc2ccc(S(=O)(=O)O)c3cc(S(=O)(=O)O)cc(S(=O)(=O)O)c23)c1,inactive,–,1.89 µM (active),inactive,inactive,inactive,–,inactive,inactive,0.875% (inactive),inactive,-3.71,inactive,inactive,inactive,20 µM (active),–,31.6 µM (active) and 9.47 µM (active),–
CNC(=O)[C@H]1O[C@@H](n2cnc3c(NCc4ccc(N)cc4)ncnc32)[C@H](O)[C@@H]1O,inactive,–,inactive,–,–,inactive,–,–,inactive,–,inactive,-2.65,inactive,–,–,inactive,inactive,inactive,–
N[C@@H](CC(=O)O)C(=O)O,inactive,–,inactive,inactive,inactive,inactive,inactive,inactive,inactive,1.19% (inactive),inactive,-0.666,inactive,inactive,inactive,inactive,inactive,–,–
CC(C)NC[C@H](O)COc1cccc2[nH]ccc12,inactive,inactive,–,inactive,inactive,inactive,inactive,inactive,inactive,1.12% (inactive),inactive,-1.79,inactive,inactive,inactive,–,inactive,–,inactive
O=C(/C=C/c1ccc(O)cc1)c1ccc(O)cc1O,inactive,–,inactive,inactive,inactive,–,inactive,8.2 µM (active),–,-5.19% (inactive),inactive,-0.936,inactive,inactive,–,–,inactive,inactive,inactive
Oc1cc2c(cc1O)CN(C(=S)NCCc1ccc(Cl)cc1)CCC2,inactive,–,inactive,inactive,inactive,inactive,2 µM (active),inactive,–,2.62% (inactive),inactive,-1.93,inactive,inactive,–,–,inactive,39.8 µM (active) and inactive,inactive
Oc1cc(O)cc(/C=C/c2ccc(O)c(O)c2)c1,inactive,–,0.844 µM (active),inactive,inactive,inactive,–,3.66 µM (active),–,0.938% (inactive),–,–,inactive,inactive,inactive,44.7 µM (active),inactive,39.8 µM (active),0.58 µM (active)
O=C1NC(=O)/C(=C/c2ccc(-c3ccc(F)cc3O)o2)S1,inactive,–,26.7 µM (active),–,–,–,–,–,–,–,–,–,inactive,–,–,39.8 µM (active),–,–,–
O=S(=O)(c1cccc2c(I)cccc12)N1CCCNCC1,inactive,–,inactive,–,inactive,14.1 µM (active),–,inactive,–,2.06% (inactive),inactive,12.3,inactive,inactive,inactive,–,inactive,inactive,inactive
O=C1NC(O)=NC1(c1ccccc1)c1ccccc1,inactive,–,inactive,inactive,inactive,inactive,inactive,inactive,inactive,0.125% (inactive),–,–,–,inactive,inactive,–,inactive,inactive,inactive
